Test results reported in PubChem BioAssay AID720534 (National Center for Advancing Translational Sciences (NCATS), 2013).
Hit rate of the full screen: of about 1,600 compounds, about 990 (62%) were called active. Not shown: some 30% with an inconclusive outcome. Calls come from the whole dose curve; as a rule, active = well fitted inhibition curve with a large enough effect; inconclusive = small, poorly fitted or top-dose-only effect; inactive = no such curve, though single readings can be large or run the other way. So high a share suggests a set chosen from earlier hits. These entries were drawn from the full list.

experiment: qHTS for Inhibitors of TGF-b: Confirmation of Cherry Picks; conditions: HepG2 CAGA-GFP TGF-b reporter, GFP fluorescence, 18 h, cells stimulated with TGF-beta, 500 pg/mL; series mostly up to 46.1 µM; note: nearly all actives have a fitted effect of over 65% in size
From the text: TGF-b is a main component in the TGF-b signaling pathway which plays diverse roles in cellular and development pathways. TGF-b is mediated through transcription factors called "Smads". Although the Smad-dependent pathway is the primary canonical TGF-b signaling mode, TGF-b1 can also activate alternative signaling pathways, including those involving MAPK (ERK, JNK and p38). This interaction may mediate or enhance Smad-dependent responses, or can exert Smad-independent effects. The complexity of this signaling cascade allows the TGF-b superfamily to perform unique, overlapping or redundant functions. We believe that targeting the TGF-beta pathway at the Smad-transcription factor level may eliminate the consequences of disrupting the entire pathway and offer specificity without affecting other signaling pathways. Smad3 is the primary transducer of TGF-b's signals and Smad3 regulates many functions attributed to TGF-b signaling. We hypothesize that Smad3 inhibitors will selectively eliminate Smad3-specific TGF-beta signals without undesired off-target effects. We aim to identify Smad3-small molecule antagonists using a quantitative high throughput screening (qHTS) approach. In this assay, hits identified from the primary screen were re-tested. MH087449NIH Chemical Genomics Center [NCGC] NIH Molecular Libraries Probe Centers Network [MLPCN] MLPCN Grant: MH087449 Assay Submitter (PI): Sushil Rane, National Institute of Diabetes and Kidney Diseases
Suspensions of trypsinized HEPG2 CAGA-GFP cells were dispensed into white, tissue culture-treated, solid 1536-well plates at 5uL/well (1000 cells/well final concentration) in DMEM medium supplemented with 1% FBS. Plates were incubated at 37 degrees C for 2 hours, after which 23 nL of compounds or DMSO were delivered to each well using a pin tool. One uL of recombinant TGF-beta in DMEM (1% FBS) was then dispensed (500 pg/mL final concentration), and plates were incubated at 37 degrees C for 18 hours. The plates were measured on an Acumen eX3 Explorer plate reader for GFP fluorescence (ex488/em500-530). GFP values were calculated by determining the mean GFP fluorescence of individual cells, and compiling these values for each well to determine a total well GFP signal. The %Activity was determined from the corrected fluorescence values. A titration of the known TGF-B inhibitor SB431542 was included to monitor plate performance, while unstimulated HEPG2 (-TGF-B) control wells were used to normalize %Activity of identified inhibitors; unstimulated wells corresponded to 100%Activity (full inhibition), while stimulated cell controls (+DMSO) were used to normalize 0%Activity (no inhibition). Concentration-response curves were fitted to the signals arising from the resulting fluorescence. The concentration-effect curves were then classified based on curve quality (r2), response magnitude and degree of measured activity, and compounds were subsequently categorized based on their curve class.
Potency is the fitted concentration of half-maximal effect.

Row | SMILES | Potency
1 | CN(c1ccccc1)S(=O)(=O)c1ccc(C(=O)N2CCN(c3ccccc3Cl)CC2)cc1 | 5.8 µM (active)
2 | Clc1ccc2c(c1)C1=C(C(c3ccncc3)O2)C(c2ccc(Br)cc2)n2ncnc2N1 (stereo not given) | 2.31 µM (active)
3 | COc1cc(NC(=O)c2ccccc2NS(=O)(=O)c2ccc(Cl)s2)cc(OC)c1 | 5.8 µM (active)
4 | Cc1cccc(-c2nc(Nc3ccc(O)cc3)c3ccccc3n2)c1 | 18.4 µM (active)
5 | COc1cc(CC(=O)Nc2nc(-c3ccc(F)c(F)c3)cs2)cc(OC)c1OC | 11.6 µM (active)
6 | CC(=O)c1cccc(-c2cnc3c(NC=O)cc(-c4ccc(N(C)C)cc4)cn23)c1 | 7.31 µM (active)
7 | OCCCNc1nccc(-c2cc(Nc3cccc(Cl)c3)ncn2)n1 | 0.411 µM (active)
8 | CN(C)c1nc(=Nc2cccc(Cl)c2)ss1 | 5.17 µM (active)
9 | CCOc1ccc(CCN2C(=S)N([C@@H](CC(C)C)CN3CCC[C@@H]3CN3C(=S)NC[C@@H]3Cc3ccc(O)cc3)C[C@@H]2CC(C)C)cc1 | 18.4 µM (active)
10 | O=C(Nc1ccc(C2CC2(Cl)Cl)cc1)c1cccc([N+](=O)[O-])c1 (stereo not given) | inactive
11 | CCN(CC)C(=O)C1=C(C)N(Cc2ccc(C(C)(C)C)cc2)C(=O)C(CC(=O)NCc2cccc3ccccc23)C1 (stereo not given) | 14.6 µM (active)
12 | Cc1cccc(NS(=O)(=O)c2ccc(-c3cnc(C4CC4)o3)cc2)c1 | 16.4 µM (active)
13 | COc1ccc(-c2onc(C)c2-c2ccc3c(c2)OCCO3)c(O)c1 | 16.4 µM (active)
14 | COc1cc(/C=C2\Oc3ccc(C#Cc4ccc(O)cc4)cc3C2=O)cc(OC)c1 | 6.51 µM (active)
15 | OCC1OC(n2cnc3c(N4CCCC4)ncnc32)C(O)C1O (stereo not given) | 2.59 µM (active)
16 | O=[N+]([O-])c1ccccc1S(=O)(=O)Nc1cccc2cccnc12 | 13 µM (active)
17 | COc1ccc(C(=O)c2c3ccc([N+](=O)[O-])cc3[n+]([O-])n2CCCN)cc1 | 18.4 µM (active)
18 | O=C(Nc1ccc(Cl)cc1)Nc1nnc(/C=C/c2ccccc2)s1 | inactive
19 | Cc1cccc(NC(=O)c2nc(S(=O)(=O)Cc3ccccc3)ncc2Cl)c1 | 4.11 µM (active)
20 | COc1ccc(CC(=O)Nc2ccccc2NC(=O)c2ccco2)cc1OC | inactive
21 | Cc1nn(-c2ccccc2)c(C)c1/C=N/NC(=O)CSc1nc2ccccc2c(=O)n1-c1ccccc1 | 2.31 µM (active)
22 | COC(=O)COc1cccc2c(=O)n(CC(=O)NCc3ccccc3)ccc12 | inactive
23 | O=C(Nc1ccc(Br)cn1)c1ccc([N+](=O)[O-])o1 | 18.4 µM (active)
24 | Cc1cccc2sc(N(CCCN(C)C)C(=O)CCS(=O)(=O)c3ccccc3)nc12 | 5.17 µM (active)
25 | CCOC(=O)C1=C(N)N(c2ccc(C)cc2)C2=C(C(=O)CCC2)C1c1cccs1 (stereo not given) | 23.1 µM (active)
26 | O=C(NC1=CC(=O)c2ccccc2C1=O)c1ccccc1 | 5.17 µM (active)
27 | COc1ccc(CNC(=O)C[C@H]2C[C@H](C(=O)N3CCOCC3)[C@@]3(CCC4CCCC4)c4[nH]c5ccc(Cl)cc5c4CCN3C2=O)cc1OC | 4.61 µM (active)
28 | CCCOc1ccccc1C1CC(=O)Nc2cc3c(cc21)OCO3 (stereo not given) | 8.2 µM (active)

Row | SMILES | Potency
29 | CCCOc1ccc(F)cc1-c1cc(C(=O)Nc2ccc(F)c(Cl)c2)[nH]n1 | 20.6 µM (active)
30 | CN(C)CCNC(=O)c1ccc(Cl)c2cc3ccccc3nc12 | 3.26 µM (active)
31 | O=C(/C(=C/c1cccc(Cl)c1)c1nc2ccccc2[nH]1)c1ccccc1 | 2.91 µM (active)
32 | COc1cc(NC(=O)COC(=O)c2ccc([N+](=O)[O-])s2)cc(OC)c1OC | 23.1 µM (active)
33 | Cn1c(=O)n(C)c2cc(S(=O)(=O)N3CCCc4ccccc43)ccc21 | inactive
34 | S=C(NCC1COc2ccccc2O1)Nc1ccc(Br)cc1 (stereo not given) | 18.4 µM (active)
35 | COc1cccc2sc(N(CCCN(C)C)C(=O)CCS(=O)(=O)c3ccccc3)nc12 | 3.26 µM (active)
36 | COC(=O)N/N=C/c1cn(CCCOc2ccc(C)cc2)c2ccccc12 | 14.6 µM (active)
37 | CC(=O)c1ccc(-c2cnc3c(NC=O)cc(-c4cccc(NS(C)(=O)=O)c4)cn23)cc1 | 0.731 µM (active)
38 | CC(=NNC(=S)N1CCCCCC1)c1ccccn1 | 0.651 µM (active)
39 | Cc1cccc(CS(=O)(=O)c2ncc(Cl)c(C(=O)Nc3ccc(F)cc3)n2)c1 | 5.17 µM (active)
40 | Cc1nc(/N=C(\N)NC(=O)NC2CCCCC2)nc2ccccc12 | 11.6 µM (active)
41 | c1ccc(-c2cn3c(n2)CCc2ccc4cccnc4c2-3)cc1 | inactive
42 | Cc1oc2c(F)c(F)c(F)c(F)c2c1S(=O)(=O)Nc1cccc(C(F)(F)F)c1 | 20.6 µM (active)
43 | Cc1ccc(CN2CC(N3CCC(Cc4ccccc4)CC3)CS2(=O)=O)cc1 (stereo not given) | 20.6 µM (active)
44 | O=C(Nc1nnc(S(=O)(=O)N2CCCCCC2)s1)c1cccc(Br)c1 | 23.1 µM (active)
45 | Cc1ccc(S(=O)(=O)Nc2nc3ccccc3nc2N2CCc3ccccc3C2)cc1 | 18.4 µM (active)
46 | COc1ccc(C)cc1S(=O)(=O)N1CCN(S(=O)(=O)c2cc(C(=O)O)ccc2C)CC1 | inactive
47 | COc1ccc2nc(N3CCN(C(=O)c4ccc([N+](=O)[O-])o4)CC3)sc2c1 | 20.6 µM (active)
48 | COc1cc(NC(=O)c2[nH]cnc2C(N)=O)cc(C(=O)Nc2cccc(C(F)(F)F)c2)c1 | 16.4 µM (active)
49 | CN(C)c1nc(N)nc(CSc2nnnn2-c2cccc3ccccc23)n1 | 7.31 µM (active)
50 | Cc1ccnc(NC(=O)C2CCN(S(=O)(=O)c3c(C)c(C)cc(C)c3C)CC2)c1 | 7.31 µM (active)
51 | CCC(C)N1C(=O)S/C(=C/c2ccc(Sc3nc4ccccc4[nH]3)o2)C1=O (stereo not given) | 5.17 µM (active)
52 | c1ccc2cc3c(NCCN4CCOCC4)ccnc3cc2c1 | 18.4 µM (active)
53 | Clc1ccc(Nc2nc(-c3cccs3)cs2)nc1 | 13 µM (active)
54 | Oc1c(CN2CCN(c3ccc(F)cc3)CC2)cc(Cl)c2cccnc12 | 6.51 µM (active)
55 | Clc1cccc(Cc2c(-c3cccc(Cl)c3)nc3ccc(Cl)cn23)c1 | 18.4 µM (active)
